# Hits are enriched below; roughly 17% of the tested compounds scored in any of these assays.
# HT1080-NT tox: qHTS for induction of synthetic lethality in tumor cells producing 2HG: qHTS for the HT-1080-NT fibrosarcoma cell line | hit rate 1.6% among 360,000 | Potency, µM (top dose mostly 46.1 µM), without a hit: top-dose activity, negative = less viability, usual class: cytotoxic | HT-1080-NT fibrosarcoma viability, CellTiter-Glo ATP luminescence, 48 h;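 further: NT is the 2HG producing partner of a matched IDH1 knockdown line; 0% = DMSO-treated cells and -100% = media-only wells without cells; nearly all actives have a fitted effect of over 55% in size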
#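 HT-1080-NT; 750 cells/well; 5% FBS RPMI; 48 h compound, 37 degrees C; CellTiter-Glo luminescence; curve fitting and curve-class assignment.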
# TDP1 cell noCPT: qHTS for Inhibitors of human tyrosyl-DNA phosphodiesterase 1 (TDP1): qHTS in cells in absence of CPT; DT40 Tdp1-/- hTDP1 cells, no CPT, ATP luminescence, 48 h; Potency, µM (titrated, usually from 46.2 µM), for inactives: at the top dose activity change, negative = growth inhibition, most hits filed as inhibitors; hit rate 15% among 420,000; AID 686978, 2013; further: on the % scale 0 is the no-effect control and ±100 the full control effect; nearly all actives have a fitted effect of over 55% in size
#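 Growth kinetics read by CellTiter-Glo luminescence after ≥48 hr at 37 °C. Cells: DT40 Tdp1-/- stably carrying human TDP1, 400 per well, compound exposure in the absence of CPT (DMSO vehicle).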
# HT1080 IDH1KD tx: qHTS for induction of synthetic lethality in tumor cells producing 2HG: qHTS for the HT-1080-IDH1KD cell line; AID 686971, 2013; Potency, µM (doses to about 46.1 µM), without a hit: at the top dose activity, negative = toxicity, actives largely listed as cytotoxic; HT-1080 IDH1 knockdown viability, ATP luminescence, 48 h; hit rate 2% among 360,000;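 further: 0% = DMSO wells and -100% = cell-free medium wells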
#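 Knockdown cells (IDH1KD HT-1080) received compounds 2 h after plating at 750 cells/well and were kept 48 h at 37 °C in 5% FBS RPMI. A CellTiter-Glo luminescence read gave % activity for curve fitting.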
# TDP1 cell CPT: qHTS for Inhibitors of human tyrosyl-DNA phosphodiesterase 1 (TDP1): qHTS in cells in presence of CPT | AID 686979, 2013 | chicken DT40 Tdp1-/-;hTDP1 cells + 20 nM CPT, ATP luminescence, 48 h | hit rate 12% among 420,000 | Potency, µM (highest dose often 46.2 µM), for the others: at the highest dose activity change, negative = growth inhibition, actives largely listed as inhibitors; further: on the % scale 0 is the no-effect control and ±100 the full control effect; nearly all actives have a fitted effect of over 55% in size
#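 Chicken DT40 Tdp1-/- cells stably complemented with human TDP1 were seeded at 400 cells/well in medium containing 20 nM camptothecin, exposed to pin-transferred compounds, and grown at 37 °C for at least 48 hr. Viability was read as ATP luminescence.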
# TGFb SMAD3 inh: qHTS for Inhibitors of TGF-b. hit rate 1.2% among 410,000. Potency, µM (top dose mostly 46.1 µM), without a hit: at the top dose activity, negative = inhibition, hits mostly inhibitors. HepG2 CAGA-GFP TGF-b/SMAD3 reporter, GFP fluorescence, 18 h; TGF-beta stimulated, 500 pg/mL final; further: on the % scale 0 is the no-effect control and ±100 the full control effect; nearly all actives have a fitted effect of over 65% in size
#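 Smad-responsive CAGA-GFP expression was quantified in HEPG2 cells exposed to compounds and 500 pg/mL final TGF-beta for 18 h at 37 degrees C; unstimulated wells defined full inhibition.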
# HepG2 tox: qHTS for Inhibitors of TGF-b: Cytotox Counterscreen; hit rate 0.76% among 410,000; Potency, µM (series often up to 46.1 µM), for inactives: at the highest dose activity change, negative = cytotoxicity, actives largely listed as cytotoxic; HepG2 CAGA-GFP viability, ATP luminescence, 18 h
#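 CellTiter-Glo luminescence gave cytotoxicity after 18 hours at 37 degrees C. The cells were HepG2 CAGA-GFP in 1% FBS DMEM, stimulated with 500 pg/mL TGF-beta after compound addition. %Activity was normalised to no-cell wells (complete cell-killing) and DMSO (no toxicity), and curves were fitted and classified.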
# * = called active by the depositor; u = inconclusive; x = not tested or not shown; ! = not confirmed by another sample; [ ] = remark or other dose. The call rests on the fitted dose curve; in most records, active means well fitted curve in the direction sought with a large enough effect; inconclusive means small, poorly fitted or top-dose-only effect, or another doubt; inactive means no such curve, though single readings can be large; an effect the other way counts as inactive or inconclusive. Potency means the concentration at half of the fitted maximal effect.
SMILES,HT1080-NT tox,TDP1 cell noCPT,HT1080 IDH1KD tx,TDP1 cell CPT,TGFb SMAD3 inh,HepG2 tox
CCOc1ccc(NC(=O)CN(C)C(=O)c2cc(-c3cccs3)nn2-c2ccccc2)cc1OCC,5%,u,9%,u,-3%,3%
O=C(Nc1ccc(C(=O)N2CCOCC2)cc1)c1cc(-c2cccnc2)nc2ccc(Br)cc12,-29%,2.3µM*,-25%,2.3µM*,10%,4%
O=C(NC1CCCC1)c1ccc(CSc2nc3ccncc3n2Cc2ccccc2F)cc1,x,u,x,u,u,-3%
O=S(=O)(NCc1nc2cccnc2n1Cc1ccc(F)cc1)c1ccc(Cl)s1,x,u,x,u,-19%,-22%
CCC(=O)Nc1cc(-c2nc3ccccc3s2)c(Cl)cc1Cl,x,-27%,x,-13%,6%,-9%
O=[N+]([O-])c1ccc(-[n+]2nc(-c3ccccc3)nn2-c2ccccc2)cc1,-3%,-17%,-9%,-1%,-5%,-12%
CC(=O)Nc1cc(-c2ccc(CO)cc2)cn2c(-c3ccc(F)cc3)cnc12,-12%,16µM*,0%,16µM*,1%,-26%
Cc1cccc(NC(=O)CSc2c(C)cnc3c2c(=O)n(C)c(=O)n3C)c1C,x,u,x,-5%,25%,7%
CC(C)(C)NC(=O)N1CCC(C(=O)O)CC1,x,-2%,x,-12%,-2%,2%
CC(=O)Nc1cccc(NC(=O)CS(=O)(=O)c2cn(CC(=O)N(C(C)C)C(C)C)c3ccccc23)c1,-4%,14%,10%,12%,-1%,3%
O=C(C[C@H]1C/C=C\C[C@@H](Cc2ccc(F)cc2)C(=O)O[C@H](c2ccccc2)CNC1=O)N[C@@H](CO)Cc1ccccc1,-10%,u,10%,-22%,-5%,0%
CCN(CC)CCOC(=O)c1ccc(NC(=O)c2cc3cc(OC)ccc3oc2=O)cc1,x,0.0058µM*,x,0.041µM*,4%,-20%
COc1ccc(OC)c(-c2ccnc(-n3ncc(C(=O)NC(C)(C)CO)c3C3CC3)n2)c1,x,-14%,x,-3%[9.04 µM],x,x
Cc1ccc2c(c1)c1c(n2CC(O)Cn2nc(C)c(Br)c2C)C(=O)CCC1 (stereo unspecified),-2%,21µM*,-4%,21µM*,31%,-5%
Cc1cccc(CNC(=O)c2cnn(-c3nccc(-c4cc(C)sc4C)n3)c2C)n1,x,-26%,x,7%[9.04 µM],x,x
NS(=O)(=O)c1ccc(CCNc2ccc(C(F)(F)F)cn2)cc1,-2%,-16%,-21%,1%,11%,-4%
COc1ccc(-c2noc(CC(=O)Nc3ccc(Br)cc3C)n2)cc1,x,-4%,x,10%,u,-5%
Cc1cccc(C)c1Nc1c(-c2cccs2)nc2ncccn12,x,u,x,21µM*,-19%,-21%
COc1ccc(-n2c(=O)c3c(c4cc(OC)ccc4n3C)n(Cc3cccc(OC)c3)c2=O)cc1,x,-16%,x,-20%,u,-56%
Cc1ccc(S(=O)(=O)N2C[C@H]3N(C(=O)OC(C)C)N(C(=O)OC(C)C)C[C@H](OC(=O)Nc4cccs4)[C@@]3(O)C2)cc1,-13%,23µM*,-2%,u,u,-38%
C=C(C)CN=CC1(C)CCC(C)=CO1 (stereo unspecified),3%,18µM*,13%,16µM*,8%,1%
COc1ccc(NC(=O)c2cnn(-c3ccc(C)c(C)c3)c2C2CCNCC2)cc1OC,x,u,x,u,-27%,-17%
Cc1ccccc1-c1cc(=O)c2ccccc2o1,-19%,u,-8%,21µM*,23%,-12%
Cc1cccc(C)c1NC(=O)c1cc(S(=O)(=O)N2CCc3ccccc3C2)ccc1F,x,u,x,18µM*,-19%,-15%
c1ccc(OCCNc2nc(NCC3CC3)nc3cc(-c4ccccc4)sc23)cc1,15µM*,5.8µM*,u,5.8µM*,u,-92%
SMILES,HT1080-NT tox,TDP1 cell noCPT,HT1080 IDH1KD tx,TDP1 cell CPT,TGFb SMAD3 inh,HepG2 tox
COc1cc(Cl)c(C)cc1NC(=O)CSc1cc(=O)n(C)c2cc(Cl)ccc12,x,-19%,x,1%,u,-73%
C=CCn1c(SCC(=O)Nc2ccc3c(c2)OCCO3)nc2cc(C(=O)O)ccc2c1=O,3%,6%,-3%,0%,10%,-22%
Cc1oc(=O)c(NC(=O)c2cccc(Cl)c2)cc1C(=O)c1ccccc1,u,21µM*,u,29µM*,u,0%
O=C(NC(NC(=S)N1CCOCC1)C(Cl)(Cl)Cl)c1cccc2ccccc12 (stereo unspecified),14%,-22%,-1%,u,-9%,-9%
O=C1[C@@H]2Cc3c([nH]c4ccccc34)C(c3ccc([N+](=O)[O-])cc3)N2C(=O)CN1C1CC1 (stereo partly specified),u,4.6µM*,-24%,2.6µM*,-7%,-16%
COc1ccc(Cn2c(-c3ccco3)nc3oc4ccccc4c(=O)c3c2=O)cc1,14%,-13%,18%,-12%,1%,3%
Cc1nn(C)c(C)c1CNC(=O)c1cc2n(n1)C(C(F)(F)F)CC(c1cccs1)N2 (stereo unspecified),1%,5.8µM*,0%,10µM*,4%,-11%
COc1cc(C(=O)NCC(=O)NC(C)CCc2ccccc2)cc(OC)c1OC (stereo unspecified),8%,19%,7%,-21%,0%,-32%
COc1ccc(OC)c(CN2CCN(C(=O)c3cc(S(=O)(=O)N4CCOCC4)ccc3C)CC2)c1,-15%,-10%,-9%,-6%,3%,-20%
CCCCNc1c(-c2ccc(SC3CCCCC3)cc2)nc2ccccn12,u,23µM*!,u,23µM*,u,-47%
CCNc1ncc2nc(-c3cn(C)c4ccccc34)c(=O)n(-c3ccccc3)c2n1,x,-5%,x,5%,x,x
O=c1[nH]c(Nc2ccc3c(c2)OCCO3)nnc1Cc1ccc(Cl)cc1,-2%,u,18%,u,-2%,-10%
COc1ccc(S(=O)(=O)N(C(=O)c2ccncc2)c2ccc3oc4c(c3c2)CCCC4)cc1,-21%,21µM*,u,18µM*,11µM*,-59%
Cc1ccc(S(=O)(=O)N(C)C)cc1NC(=O)c1cc(S(=O)(=O)N2CCCCC2)ccc1N1CCOCC1,-6%,12µM*,-1%,u,38%,-12%
CCOc1ccc2nc(NC(=O)Cc3cccs3)sc2c1,-21%,u,-23%,18µM*,-15%,-13%
COc1ccc(NC(=O)C23CC4CC(C2)CC(n2cnc(Br)n2)(C4)C3)cc1Cl,-2%,23µM*,-22%,u,-4%,-37%
